Measurements published in PubChem BioAssay (NCI).
This is part of a sample that, as a whole, favours compounds with a hit. Of some 83,000 tested, about 20% had one in any assay.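 96-well plates, one dose, 48 hours. Percent growth reported; active if below 10.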 Calls of active or inactive are those of the source.

Experiments:
Experiment in all cases: NCI-60 one-dose screen, 48 h (100 = growth as untreated, 0 = no growth, -100 = all killed)
Conditions in all cases: 10 µM unless noted
NCI-H23 lung = test system: NCI-H23 lung
NCI-H226 lung = test system: NCI-H226 lung
NCI-H322M lung = test system: NCI-H322M lung
HOP-62 NSCLC = test system: HOP-62 NSCLC
NCI-H460 lung = test system: NCI-H460 lung
HOP-92 NSCLC = test system: HOP-92 NSCLC
NCI-H522 lung = test system: NCI-H522 lung
A549/ATCC NSCLC = test system: A549/ATCC NSCLC
786-0 renal = test system: 786-0 renal
COLO 205 colon = test system: COLO 205 colon

Measured: growth

Cc1ccc(Cc2cnc(NC(=O)/C=C/c3cccc(C)c3)s2)cc1
inactive: NCI-H23 lung 13.3% | NCI-H226 lung 36.8% | NCI-H322M lung 46.1% | HOP-62 NSCLC 18.5% | HOP-92 NSCLC 70.4% | NCI-H522 lung 18.6% | A549/ATCC NSCLC 16.1% | 786-0 renal 17.8%
active: NCI-H460 lung 1.93% | COLO 205 colon -4.26%

COc1ccc(O)c(-c2cc(-c3ccc(Cl)cc3)c(C#N)c(=O)[nH]2)c1
inactive: NCI-H23 lung 69.6% | NCI-H226 lung 89.1% | NCI-H322M lung 101% | HOP-62 NSCLC 64% | NCI-H460 lung 69.3% | HOP-92 NSCLC 36% | NCI-H522 lung 36.8% | A549/ATCC NSCLC 86.7% | 786-0 renal 68.3% | COLO 205 colon 95.2%

CC(=O)c1c(C)[nH]c(-c2nc3ccc(N4CCN(C)CC4)cc3[nH]2)c1-c1ccc(OCC2CCOCC2)cc1
active: COLO 205 colon 3.57%
inactive: NCI-H23 lung 36.6% | NCI-H226 lung 44.4% | NCI-H322M lung 41.1% | HOP-62 NSCLC 24.7% | NCI-H460 lung 49.6% | HOP-92 NSCLC 37% | NCI-H522 lung 37.6% | A549/ATCC NSCLC 33.2% | 786-0 renal 35.6%

CC1(C)CC[C@]2(CO)CC[C@]3(C)C(=CC[C@@H]4[C@@]5(C)CC[C@H](NCO)C(C)(C)[C@@H]5CC[C@]43C)[C@@H]2C1
inactive: NCI-H226 lung 43.1% | HOP-92 NSCLC 22.2%
active: NCI-H23 lung -64.8% | NCI-H322M lung 7.27% | HOP-62 NSCLC -32.1% | NCI-H460 lung -70.5% | NCI-H522 lung -29.5% | A549/ATCC NSCLC -50% | 786-0 renal -80% | COLO 205 colon -71.5%

COc1cc2nc(Cl)nc(Nc3cccc(C(=O)/C=C/c4ccc(Br)cc4)c3)c2cc1OC
inactive: NCI-H23 lung 96.6% | NCI-H226 lung 83% | NCI-H322M lung 95.1% | HOP-62 NSCLC 98% | NCI-H460 lung 104% | HOP-92 NSCLC 83.6% | NCI-H522 lung 84.3% | A549/ATCC NSCLC 85.1% | 786-0 renal 87% | COLO 205 colon 101%

O=C(O)/C(=C/c1ccc(O)cc1)c1ccccc1
inactive: NCI-H23 lung 93.9% | NCI-H226 lung 100% | NCI-H322M lung 100% | HOP-62 NSCLC 88.8% | NCI-H460 lung 108% | HOP-92 NSCLC 83.1% | NCI-H522 lung 95% | A549/ATCC NSCLC 93% | 786-0 renal 92.2% | COLO 205 colon 120%

N#CC1=C(N)Oc2c(c(N)nn2-c2ccccc2)C1c1ccc(Cl)cc1Cl (stereo not given)
inactive: NCI-H23 lung 103% | NCI-H226 lung 102% | NCI-H322M lung 104% | HOP-62 NSCLC 92.8% | NCI-H460 lung 106% | HOP-92 NSCLC 86.9% | NCI-H522 lung 90.5% | A549/ATCC NSCLC 108% | 786-0 renal 102% | COLO 205 colon 120%

Cc1cccc(C)c1NCc1nc(-c2ccccc2)n[nH]1
inactive: NCI-H23 lung 97.9% | NCI-H226 lung 112% | NCI-H322M lung 95.4% | HOP-62 NSCLC 100% | NCI-H460 lung 107% | HOP-92 NSCLC 101% | NCI-H522 lung 94.5% | A549/ATCC NSCLC 101% | 786-0 renal 95.6% | COLO 205 colon 106%

Cc1ccc(-c2nc3ccc(Cl)cc3c(=O)n2N2C(=O)CSC2c2ccccc2Cl)cc1 (stereo not given)
active: HOP-62 NSCLC 2.48% | HOP-92 NSCLC -4.8%
inactive: NCI-H23 lung 91.1% | NCI-H226 lung 86.6% | NCI-H322M lung 86.7% | NCI-H460 lung 48.5% | NCI-H522 lung 76.9% | A549/ATCC NSCLC 13.2% | 786-0 renal 70% | COLO 205 colon 66.6%

Cn1c(=O)c2c(nc(Br)n2CC(=O)Nc2ccc(F)cc2)n(C)c1=O
inactive: NCI-H23 lung 95.8% | NCI-H226 lung 103% | NCI-H322M lung 111% | HOP-62 NSCLC 96.9% | NCI-H460 lung 109% | HOP-92 NSCLC 87.6% | NCI-H522 lung 81.3% | A549/ATCC NSCLC 92.5% | 786-0 renal 95.3% | COLO 205 colon 104%

Cc1ccc(Sc2sc(-c3ccccc3)nc2[P+](c2ccccc2)(c2ccccc2)c2ccccc2)cc1
active: NCI-H23 lung -12.2% | NCI-H226 lung -3.15% | NCI-H322M lung -19.1% | HOP-62 NSCLC -0.272% | NCI-H460 lung -19.1% | HOP-92 NSCLC -40.4% | NCI-H522 lung -5.65% | A549/ATCC NSCLC 6.14% | 786-0 renal 6.12% | COLO 205 colon -25.3%

C/C(=N/NC(N)=S)C(=O)O
inactive: NCI-H23 lung 101% | NCI-H226 lung 90.1% | NCI-H322M lung 103% | HOP-62 NSCLC 107% | NCI-H460 lung 99.3% | HOP-92 NSCLC 107% | NCI-H522 lung 95.9% | A549/ATCC NSCLC 76% | 786-0 renal 102% | COLO 205 colon 119%

NC(N)=N/N=C/c1ccc(-c2ccc(-c3ccc(Cl)cn3)s2)cc1
inactive: NCI-H23 lung 101% | NCI-H226 lung 88.6% | NCI-H322M lung 96.7% | HOP-62 NSCLC 93.8% | NCI-H460 lung 88.1% | HOP-92 NSCLC 58.3% | NCI-H522 lung 97.6% | A549/ATCC NSCLC 71.4% | 786-0 renal 63.8% | COLO 205 colon 28.7%

CN(C)CCCC1(c2ccc(F)cc2)OCc2cc(-c3ccc(C(F)(F)F)nc3)ccc21 (stereo not given)
inactive: NCI-H23 lung 80.6% | NCI-H226 lung 90.6% | NCI-H322M lung 84.7% | HOP-62 NSCLC 83.3% | NCI-H460 lung 72.9% | HOP-92 NSCLC 51.1% | NCI-H522 lung 74.7% | A549/ATCC NSCLC 71.4% | 786-0 renal 72.7% | COLO 205 colon 60.7%

Cc1ccc2c(c1)c1nc3cc(C)c(C)cc3nc1n2CCN(C)C
inactive: NCI-H23 lung 13.5% | NCI-H322M lung 16.3% | HOP-62 NSCLC 23.8% | HOP-92 NSCLC 32.1% | NCI-H522 lung 31.2% | A549/ATCC NSCLC 12.2% | 786-0 renal 26.5%
active: NCI-H226 lung 7.71% | NCI-H460 lung 9.12% | COLO 205 colon -5.24%

Nc1ccc(Cl)cn1
inactive: NCI-H23 lung 97.7% | NCI-H226 lung 95% | NCI-H322M lung 104% | HOP-62 NSCLC 95% | NCI-H460 lung 105% | HOP-92 NSCLC 87% | NCI-H522 lung 82.9% | A549/ATCC NSCLC 87.7% | 786-0 renal 106% | COLO 205 colon 108%

CCCNc1nc(N(C)O)nc(N(C)O)n1
inactive: NCI-H23 lung 41.3% | NCI-H226 lung 62.9% | NCI-H322M lung 41.5% | HOP-62 NSCLC 16.6% | NCI-H460 lung 11.5% | HOP-92 NSCLC 45.2% | NCI-H522 lung 37% | A549/ATCC NSCLC 41.3%
active: 786-0 renal 7.79% | COLO 205 colon 9.94%

c1ccc(C2Cc3ccccc3C2=NC2CCCCC2)cc1 (stereo not given)
inactive: NCI-H23 lung 98.1% | NCI-H226 lung 100% | NCI-H322M lung 102% | HOP-62 NSCLC 113% | NCI-H460 lung 116% | HOP-92 NSCLC 68.4% | NCI-H522 lung 88.8% | A549/ATCC NSCLC 103% | 786-0 renal 97.5% | COLO 205 colon 115%

Cc1csc(Nc2nc(-c3ccc(Cl)cc3)nc(C(Cl)(Cl)Cl)n2)n1
active: NCI-H322M lung -3.18%
inactive: NCI-H23 lung 95.3% | NCI-H226 lung 110% | HOP-62 NSCLC 76.4% | NCI-H460 lung 56.6% | HOP-92 NSCLC 83.3% | NCI-H522 lung 92.8% | A549/ATCC NSCLC 34.6% | 786-0 renal 89.5% | COLO 205 colon 52.6%

COc1cc(/C=N/Nc2ncnc3c2c(C)nn3-c2ccc(F)cc2)ccc1O
inactive: NCI-H23 lung 90.6% | NCI-H226 lung 102% | NCI-H322M lung 85.6% | HOP-62 NSCLC 106% | NCI-H460 lung 88.1% | HOP-92 NSCLC 60.5% | NCI-H522 lung 72.9% | A549/ATCC NSCLC 97.6% | 786-0 renal 88.6% | COLO 205 colon 104%

Cn1cc(-c2csc(-c3c[nH]c4ccc(F)cc34)n2)c2cccnc21
inactive: NCI-H23 lung 50.4% | NCI-H226 lung 59.7% | NCI-H322M lung 74.8% | HOP-62 NSCLC 43.2% | NCI-H460 lung 11.4% | HOP-92 NSCLC 71.9% | NCI-H522 lung 12.6% | A549/ATCC NSCLC 46.5% | 786-0 renal 66.6% | COLO 205 colon 35.6%

COC(=O)[C@]12CC[C@@H](C)[C@H](C)[C@@H]1C1=CC[C@@H]3[C@@](C)(CC#N)C4=C(C[C@@]3(C)[C@]1(C)CC2)OC[C@]4(C)C=O
active: NCI-H23 lung -10.1% | NCI-H226 lung -37% | HOP-62 NSCLC -23.6% | NCI-H460 lung -57.1% | HOP-92 NSCLC 2.68% | NCI-H522 lung -6.43% | A549/ATCC NSCLC -73.6% | 786-0 renal -19.3% | COLO 205 colon -94%
inactive: NCI-H322M lung 10.4%

Cn1cc(-c2nc(-c3c[nH]c4ncccc34)cs2)c2ccccc21
inactive: NCI-H23 lung 63.4% | NCI-H226 lung 85.7% | NCI-H322M lung 52.6% | HOP-62 NSCLC 92.9% | NCI-H460 lung 35.8% | HOP-92 NSCLC 42.6% | NCI-H522 lung 84% | A549/ATCC NSCLC 90.6% | 786-0 renal 90.5% | COLO 205 colon 85.9%

CCNCCCn1c2c(c3ccc([N+](=O)[O-])cc3c1=O)C(=O)c1cc(OC)cnc1-2
active: NCI-H23 lung -57.2% | NCI-H226 lung -44% | NCI-H322M lung 2.15% | HOP-62 NSCLC -66.6% | NCI-H460 lung -63% | HOP-92 NSCLC -11.5% | NCI-H522 lung -16.1% | A549/ATCC NSCLC -81.8% | 786-0 renal -91.7% | COLO 205 colon -30.9%

COc1cc2ncnc(Nc3ccc(Oc4ccnc(C)c4)c(C)c3)c2cc1NC(=O)CC1CCSS1 (stereo not given)
inactive: NCI-H226 lung 25.8% | HOP-92 NSCLC 62.6% | 786-0 renal 52.5%
active: NCI-H23 lung -49.5% | NCI-H322M lung -49.6% | HOP-62 NSCLC -50.7% | NCI-H460 lung -53.1% | NCI-H522 lung -57.6% | A549/ATCC NSCLC -63.8% | COLO 205 colon -81.1%

N#C/C(=C\c1ccc(-c2ccc(Cl)cc2)o1)c1nc(-c2ccco2)cs1
inactive: NCI-H23 lung 93.9% | NCI-H226 lung 89.3% | NCI-H322M lung 91.6% | HOP-62 NSCLC 97.5% | NCI-H460 lung 96% | HOP-92 NSCLC 85.8% | NCI-H522 lung 90.6% | A549/ATCC NSCLC 91.9% | 786-0 renal 104% | COLO 205 colon 109%
